Records with an inconclusive call do not appear. The source made the active and inactive calls. Calls come from the whole dose curve; as a rule, active = well fitted inhibition curve with a large enough effect; inconclusive = small, poorly fitted or top-dose-only effect; inactive = flat fitted curve, though single readings scatter.
Test system: CRL-7250
Assay: qHTS assay to identify novel small-molecules to repurpose for Merkel cell carcinoma treatment (AID 1296009); note: nearly all actives have a fitted effect of over 60% in size
Settings: MCC and control cell lines, CellTiter-Glo viability, 72 h; series mostly up to 44.8 µM; activity change, negative = cytotoxicity: at the top concentration
Summary of the method: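 Cells were treated for 72 hr at 37 degree celsius with compounds in 8- or 11-point dose response. Viability was read by CellTiter-Glo luminescence, normalized to no-cell (cytotoxicity) and DMSO controls.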
% is set by controls: 0 for no effect and ±100 for the full control effect.

SMILES	outcome	activity change, negative = cytotoxicity
Oc1cn2c(n1)Nc1ccc(Cl)c(Cl)c1C2	inactive [at 17.4 µM]	
CC1(C)S[C@@H]2[C@H](NC(=O)Cc3ccccc3)C(=O)N2[C@H]1C(=O)O (tested in a mixture with another compound)	inactive	
CCCCCOC(=O)Nc1nc(=O)n([C@@H]2O[C@H](C)[C@@H](O)[C@H]2O)cc1F	inactive	
Cc1ccc(S(=O)(=O)NC(=O)NN2CC3CCCC3C2)cc1 (stereo not given)	inactive	
Cc1nc2n(c(=O)c1CCN1CCC(c3noc4cc(F)ccc34)CC1)CCC[C@H]2O	inactive [at 17.4 µM]	
Cc1ccc(-c2cc(C(F)(F)F)nn2-c2ccc(S(N)(=O)=O)cc2)cc1	inactive	
Cc1ccc(S(=O)(=O)NC(=O)NN2CCCCCC2)cc1	inactive	
CCOc1ccc2ccccc2c1C(=O)N[C@@H]1C(=O)N2[C@@H]1SC(C)(C)[C@@H]2C(=O)O	inactive	
C[C@@H](O)[C@H]1C(=O)N2C(C(=O)O)=C(S[C@@H]3CN[C@H](C(=O)N(C)C)C3)[C@H](C)[C@H]12	inactive	
O=c1n(CCCN2CCN(c3cccc(Cl)c3)CC2)nc2ccccn12	inactive	
CCC1C(=O)OCC1Cc1cncn1C (stereo not given)	inactive	
CC(=O)OCC(CCn1cnc2cnc(N)nc21)COC(C)=O	inactive	
C[C@@H]1CC(=O)NN=C1c1ccc(NN=C(C#N)C#N)cc1	inactive	
Cc1nc(-c2ccc(OCC(C)C)c(C#N)c2)sc1C(=O)O	inactive	
CNCC[C@H](Oc1cccc2ccccc12)c1cccs1	inactive	
COC1=CC(=O)C[C@@H](C)[C@]12Oc1c(Cl)c(OC)cc(OC)c1C2=O	inactive	
CN1CCC[C@@H]1Cc1c[nH]c2ccc(CCS(=O)(=O)c3ccccc3)cc12	inactive	
CCCNCC(O)COc1ccccc1C(=O)CCc1ccccc1 (stereo not given)	inactive	
O=C1N=C(O)CN1/N=C/c1ccc(-c2ccc([N+](=O)[O-])cc2)o1	inactive	
CCOC(=O)[C@H](CCc1ccccc1)N[C@@H](C)C(=O)N1Cc2cc(OC)c(OC)cc2C[C@H]1C(=O)O	inactive	

SMILES	outcome	activity change, negative = cytotoxicity
CS(=O)c1ccc(-c2nc(-c3ccc(F)cc3)c(-c3ccncc3)[nH]2)cc1 (stereo not given)	inactive	
CN1CCN(CCCN2c3ccccc3Sc3ccc(Cl)cc32)CC1	inactive	
Cc1cc2c(s1)Nc1ccccc1N=C2N1CCN(C)CC1	inactive	
CN1CCN(C2=Nc3ccccc3Oc3ccc(Cl)cc32)CC1	inactive	
COc1cc(Cc2cnc(N)nc2N)cc(OC)c1OC	inactive	
CCCN[C@H]1CCc2nc(N)sc2C1	inactive	
CN(C)[C@@H]1C(=O)C(C(N)=O)=C(O)[C@@]2(O)C(=O)C3=C(O)c4c(O)ccc(Cl)c4[C@@H](O)[C@H]3C[C@@H]12	inactive	
CN(C)C(=N)N=C(N)N	inactive	
O=C1[C@H](CC[C@H](O)c2ccc(F)cc2)[C@@H](c2ccc(O)cc2)N1c1ccc(F)cc1	inactive	
Cc1cnc(C(=O)NCCc2ccc(S(=O)(=O)NC(=O)NC3CCCCC3)cc2)cn1	inactive	
CCCCc1ncc(/C=C(\Cc2cccs2)C(=O)O)n1Cc1ccc(C(=O)O)cc1	inactive	
CN(C)c1nc(N(C)C)nc(N(C)C)n1	inactive	
Cc1[nH]c(=O)c(C#N)cc1-c1ccncc1	inactive	
CN(CCOc1ccc(NS(C)(=O)=O)cc1)CCc1ccc(NS(C)(=O)=O)cc1	inactive	
OCCN(CCO)c1nc(N2CCCCC2)c2nc(N(CCO)CCO)nc(N3CCCCC3)c2n1		-5.55% (inactive)
CC(C)(C(=O)O)c1ccc(C(O)CCCN2CCC(C(O)(c3ccccc3)c3ccccc3)CC2)cc1 (stereo not given)	inactive	
C[C@H]1O[C@H](O[C@H]2[C@H](O)[C@@H](O)[C@@H](O[C@H]3[C@H](O)[C@@H](O)[C@H](O)O[C@@H]3CO)O[C@@H]2CO)[C@H](O)[C@@H](O)[C@@H]1N[C@H]1C=C(CO)[C@@H](O)[C@H](O)[C@H]1O	inactive	
O=C(c1ccc(OCCN2CCCCC2)cc1)c1c(-c2ccc(O)cc2)sc2cc(O)ccc12	inactive	
Cc1ccc(C)c(OCCCC(C)(C)C(=O)O)c1	inactive	
CCN(CC)CCCC(C)Nc1ccnc2cc(Cl)ccc12 (stereo not given)	inactive [at 9.27 µM]	
